The record followed here is PubChem BioAssay (EPA / NIEHS).

Active and inactive are the calls of the source. The calls were made as follows: active = hit-call score of the fitted dose curve at least 0.9, where 1 is the maximum; inactive = score below 0.9.

What all share (settings): mRNA level, 48 h; actives raise or lower the signal
Read-out in assay [1]: Glutathione S-transferase M3 (GSTM3), GSTM3 (gene 2947)
Kind of assay: LTEA_HepaRG_GSTM3: Life Technologies and Expression Analysis (LTEA) Assay for Glutathione S-transferase M3 (GSTM3) using HepaRG (AID 2283501). A digest of the protocol: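 HepaRG, plated 48 h, then serum-free induction medium; test chemical 48 h, duplicate; 100 uM top, half-log x8, 0.5% DMSO. Read-out: GSTM3 mRNA (TaqMan qRT-PCR, Fluidigm array). Bidirectional fit vs DMSO.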

Read-out in assay [2]: Heat shock 70 kDa protein 1 (HSPA1A), gene 3303
Description: LTEA_HepaRG_HSPA1A: Life Technologies and Expression Analysis (LTEA) Assay for Heat shock 70 kDa protein 1 (HSPA1A) using HepaRG (AID 2283502). A digest of the protocol: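 Cells were plated and cultured for 48 h, then switched to serum-free induction medium. Chemicals were added at eight half-log concentrations up to 100 uM for 48 h. RNA was then isolated and HSPA1A measured by qRT-PCR with bidirectional curve fitting against DMSO.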

Read-out in assay [3]: Hypoxia-inducible factor 1-alpha (Homo sapiens) (UniProt Q16665)
Description: LTEA_HepaRG_HIF1A: Life Technologies and Expression Analysis (LTEA) Assay for Hypoxia-inducible factor 1 (HIF1A) Trancription factor using HepaRG (AID 2283503). The method in brief:
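HIF1A transcript level read by qRT-PCR (ACTB, GAPDH, POLR2A normalization) after 48 h chemical exposure of HepaRG cultures. Eight half-log concentrations, top 100 uM, 0.5% DMSO vehicle, duplicates; bidirectional curve fit against DMSO baseline.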

Read-out in assay [4]: 3-Hydroxy-3-Methylglutaryl-CoA Synthase 2 (HMGCS2), HMGCS2 (gene 3158)
Description: LTEA_HepaRG_HMGCS2: Life Technologies and Expression Analysis (LTEA) Assay for 3-Hydroxy-3-Methylglutaryl-CoA Synthase 2 (HMGCS2) using HepaRG (AID 2283504). The method in brief: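 HepaRG, plated 48 h then switched to serum-free induction media; cmpd 8-pt, max 100 uM, 1/2-log, 0.5% DMSO, n=2, 48 h. HMGCS2 mRNA by Fluidigm TaqMan qRT-PCR, ACTB/GAPDH/POLR2A norm; bidirectional fit vs DMSO.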

Read-out in another assay: HGF (gene 3082)
Description: LTEA_HepaRG_HGF: Life Technologies and Expression Analysis (LTEA) Assay for Hepatocyte Growth Facto (HGF) using HepaRG (AID 2283505). A digest of the protocol:
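Read-out is HGF transcript level by qRT-PCR, normalized to three housekeeping genes, fitted bidirectionally against 0.5% DMSO vehicle. Human HepaRG cells received test chemicals for 48 h at up to 100 uM.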

Read-out in assay [5]: Insulin Like Growth Factor 1 (IGF1), IGF1 (gene 3479)
Description: LTEA_HepaRG_IGF1: Life Technologies and Expression Analysis (LTEA) Assay for Insulin Like Growth Factor 1 (IGF1) using HepaRG (AID 2283506). A digest of the protocol:
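Cells are thawed, plated and cultured 48 h, then exposed in duplicate to chemical (highest 100 uM, half-log steps, 0.5% DMSO) for another 48 h. Total RNA is analysed by Fluidigm qRT-PCR for IGF1 expression relative to vehicle.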

Read-out in assay [6]: Intercellular Adhesion Molecule 1 (ICAM1), ICAM1 (gene 3383)
Description: LTEA_HepaRG_ICAM1: Life Technologies and Expression Analysis (LTEA) Assay for Intercellular Adhesion Molecule 1 (ICAM1) using HepaRG (AID 2283507). A digest of the protocol:
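Readout is qRT-PCR mRNA level, normalized to three housekeeping genes and fitted bidirectionally against 0.5% DMSO vehicle. Human HepaRG cultures received compound for 48 h, top concentration 100 uM with half-log dilutions.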

Read-out in assay [7]: Insulin-like growth factor-binding protein 1 (IGFBP1), IGFBP1 (gene 3484)
Kind of assay: LTEA_HepaRG_IGFBP1: Life Technologies and Expression Analysis (LTEA) Assay for Insulin-like growth factor-binding protein 1 (IGFBP1) using HepaRG (AID 2283508). The method in brief:
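Thawed HepaRG cells are plated for 48 h, switched to serum-free induction medium, then dosed in duplicate for another 48 h (100 uM top, half-log steps). Lysates in RLT go to qRT-PCR, and gain or loss of signal is fitted relative to vehicle.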

Read-out in assay [8]: Interleukin 6 (IL6), IL6 (gene 3569)
Kind of assay: LTEA_HepaRG_IL6: Life Technologies and Expression Analysis (LTEA) Assay for Interleukin 6 (IL6) using HepaRG (AID 2283509). The method in brief:
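Changes in IL6 mRNA, up or down relative to 0.5% DMSO controls, were derived from concentration-response curves in human HepaRG cells treated for 48 h at up to 100 uM, with ACTB, GAPDH and POLR2A as normalizers.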

Read-out in assay [9]: Interleukin 6 Receptor (IL6R), IL6R (gene 3570)
Kind of assay: LTEA_HepaRG_IL6R: Life Technologies and Expression Analysis (LTEA) Assay for Interleukin 6 Receptor (IL6R) using HepaRG (AID 2283510).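 As to AC50: differentiated human HepaRG liver cells in serum-free induction medium; TaqMan qRT-PCR signal normalized to ACTB GAPDH and POLR2A housekeeping genes.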 The method in brief:
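Cells were thawed, plated and cultured 48 h, then medium was changed to serum-free induction medium. Chemicals were added in duplicate (100 uM top, half-log steps, 0.5% DMSO) for 48 h. Lysates were analyzed by qRT-PCR for IL6R expression.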

Hypoxia-inducible factor 1-alpha (Homo sapiens), sequence (Q16665 whole entry, looked up): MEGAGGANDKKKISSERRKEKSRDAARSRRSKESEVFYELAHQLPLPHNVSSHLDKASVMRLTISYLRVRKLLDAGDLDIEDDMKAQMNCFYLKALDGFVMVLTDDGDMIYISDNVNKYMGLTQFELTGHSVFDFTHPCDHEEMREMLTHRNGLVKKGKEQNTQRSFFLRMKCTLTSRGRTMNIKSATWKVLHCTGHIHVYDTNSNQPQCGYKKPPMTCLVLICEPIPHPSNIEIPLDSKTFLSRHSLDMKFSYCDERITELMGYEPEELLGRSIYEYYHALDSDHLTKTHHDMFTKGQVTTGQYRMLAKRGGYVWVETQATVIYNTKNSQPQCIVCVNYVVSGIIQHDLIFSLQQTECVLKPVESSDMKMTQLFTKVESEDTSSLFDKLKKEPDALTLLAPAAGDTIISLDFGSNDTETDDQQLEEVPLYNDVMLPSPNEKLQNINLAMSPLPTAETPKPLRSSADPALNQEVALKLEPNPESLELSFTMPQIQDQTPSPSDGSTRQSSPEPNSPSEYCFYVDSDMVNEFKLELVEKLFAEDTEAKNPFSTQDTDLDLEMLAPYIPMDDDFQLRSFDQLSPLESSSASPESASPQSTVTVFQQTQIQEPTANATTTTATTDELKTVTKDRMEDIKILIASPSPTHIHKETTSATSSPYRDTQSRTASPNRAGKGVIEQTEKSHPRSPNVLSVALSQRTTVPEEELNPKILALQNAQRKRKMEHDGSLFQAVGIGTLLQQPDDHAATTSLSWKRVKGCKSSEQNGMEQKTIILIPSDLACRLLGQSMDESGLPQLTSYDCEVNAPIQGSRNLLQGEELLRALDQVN

Consider `OCCOCCOCCO`, for which the outcome (in assay [1]; in assay [2]; in assay [3]; in [4]; with HGF (gene 3082); in assay [5]) was inactive. The compound was classed as inactive in [6], in assay [7], in [8] and in assay [9].

For the compound `c1ccc(C(O[C@@H]2CCCN(CCc3ccc4c(c3)OCO4)C2)c2ccccc2)cc1`, the AC50 in assay [1] is 90.3 µM (active); in assay [2] it was 80.4 µM (active); in [3], 78.3 µM (active); in assay [4], 80.8 µM (active); with HGF (gene 3082), 50 µM (active); in assay [5] it was 58 µM (active). The results for the concentration at half-maximal activity (AC50) in assay [6] and in assay [7] were 85.3 µM (active) and 86.9 µM (active), respectively. For the same compound, the compound was called inactive in assay [8] and in [9].

Take `C=CCc1cc(S(=O)(=O)c2ccc(O)c(CC=C)c2)ccc1O`: the outcome in [1] and in assay [6] was inactive. For the same compound, the AC50 was 79 µM (active) in assay [2]; 91.4 µM (active) in assay [3]; 86.3 µM (active) in [4]; 79.5 µM (active) with HGF (gene 3082); 83.5 µM (active) in assay [5]; 79.6 µM (active) in [7]. Further, the half-maximal activity concentration (AC50) in assay [8] was 93.2 µM (active); in assay [9], 75.9 µM (active).

Regarding `Cn1c(=O)c2[nH]cnc2n(C)c1=O`, the compound was classed as inactive (in [1]; in assay [2]; in assay [4]; in the assay with HGF (gene 3082); in assay [5]; in assay [8]). The compound was classed as inactive in assay [9].

Take `c1ccc2c(c1)-c1cccc3c1c-2cc1ccccc13`: the AC50 in assay [2] was 18.5 µM (active); in assay [4] it was 16.1 µM (active); in the assay with HGF (gene 3082) it was 50 µM (active); in assay [5], 16 µM (active); in assay [7], 2.54 µM (active); in assay [9] it was 11.1 µM (active). In addition, the call in [3], in [6] and in [8] was inactive.

Consider `Cc1ccc(S(=O)(=O)NC(=O)NN2CCCCCC2)cc1`, for which the compound was classed as inactive (in assay [1]; in assay [2]; in assay [4]; in the assay with HGF (gene 3082); in assay [5]; in assay [6]). For the same compound, the compound was called inactive in [7], in assay [8] and in assay [9].

Turning to `O=C(O)[C@H](O)[C@@H](O)C(=O)O`, the compound was called inactive (in [1]; in assay [2]; in assay [4]; with HGF (gene 3082); in assay [5]; in assay [6]). Besides, the compound was called inactive in [7], in [8] and in assay [9].

For the compound `CCCCCCCCN(C)C`, the compound was classed as inactive (in assay [1]; in assay [2]; in assay [3]; in assay [4]; with HGF (gene 3082); in assay [5]). For the same compound, the result in [6], in [7], in assay [8] and in [9] was inactive.

As for `CCn1nc(C)c2c1C(=O)NCC(c1ccc(O)cc1)=N2`, the compound was classed as inactive (in [1]; in [2]; in assay [3]; in assay [4]; with HGF (gene 3082); in assay [5]). For the same compound, the result in assay [6], in assay [7], in assay [8] and in assay [9] was inactive.

For `CCCCCCCCCCCCCCCCOS(=O)(=O)O`, the call (in [1]; in assay [2]; in [3]; in [4]; with HGF (gene 3082); in [6]) was inactive. In addition, the outcome in assay [7], in [8] and in assay [9] was inactive. Besides, the half-maximal activity concentration (AC50) in assay [5] is 44.2 µM (active).

Regarding `CCCCCCCC/C=C\CCCCCCCC(=O)OC[C@@H](O)[C@H]1OC[C@H](O)[C@H]1O`, the call (in [1]; in assay [2]; in assay [3]; in assay [4]; with HGF (gene 3082); in assay [5]) was inactive. Further, the compound was called inactive in [6], in [7], in [8] and in assay [9].

For `COc1cc2c(c(OC)c1OC)-c1ccc(OC)c(=O)cc1[C@@H](NC(C)=O)CC2`, the call (in assay [1]; in assay [2]; with HGF (gene 3082); in assay [6]) was inactive. In addition, the AC50 in assay [3] is 0.113 µM (active); in assay [4] it was 0.286 µM (active); in assay [5], 0.123 µM (active); in [7], 0.584 µM (active); in assay [8] it was 0.144 µM (active); in assay [9], 0.432 µM (active).

Regarding `OCC(CO)(CO)CO`, the compound was classed as inactive (in [1]; in assay [2]; in assay [3]; in [4]; with HGF (gene 3082); in assay [5]). In addition, the compound was classed as inactive in assay [6], in [7], in assay [8] and in assay [9].

`Cc1nc(-c2ccccn2)ncc1C(=O)Nn1cc(C)c2cc(F)ccc21`: the compound was classed as inactive in [1], in assay [2], in assay [5], in [6], in [7] and in assay [8]. In [9], the compound was called inactive. The concentration at half-maximal activity (AC50) in assay [3] was 81 µM (active); in assay [4], 66.8 µM (active); with HGF (gene 3082) it was 65.1 µM (active).

On to `CNC(C)=O`, for which the result (in assay [1]; in assay [2]; in assay [3]; in [4]; in the assay with HGF (gene 3082); in [5]) was inactive. Besides, the outcome in assay [6], in assay [7], in [8] and in assay [9] was inactive.

For the compound `OCCNCCO`, the compound was called inactive (in assay [1]; in [2]; with HGF (gene 3082); in assay [5]; in [6]; in [7]). Further, the call in [8] and in [9] was inactive. Further, the AC50 was 50 µM (active) in assay [3] and 75 µM (active) in assay [4].

Turning to `CCCCCCOC(=O)CC(CC(=O)OCCCCCC)(OC(=O)CCC)C(=O)OCCCCCC`, the outcome (in assay [1]; in [2]; in assay [3]; in assay [4]; in the assay with HGF (gene 3082); in [5]) was inactive. For the same compound, the compound was called inactive in [6], in [7], in assay [8] and in [9].

What is called AC50 is the concentration giving half of the maximal activity seen.
